# In PubChem BioAssay AID1508615 (Milbrandt Lab, Department of Genetics, Washington …, 2020):
# The whole screen tested about 1,600 compounds, of which about 20 (1%) were called active. The list comes from a sample in which actives are over-represented; it also holds similar structures and randomly drawn compounds. Unmarked numbers belong to inactive results.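 Rule for the calls: active = ratio of uncleaved NAD to its breakdown product ADP-ribose above 4, meaning the enzyme was inhibited; inactive = the rest.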
# Biological target: NAD(+) hydrolase SARM1 (Homo sapiens) (UniProt Q6SZW1)
# Experiment: inhibition of SAM-TIR NAD hydrolysis to ADPR – cell lysate, HPLC readout, primary screen (AID 1508615);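 note: substrate NAD at 5 µM with 60 min at 37 °C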
# Conditions: HEK293T SAM-TIR lysate, NAD/ADPR ratio by HPLC; at 5 µM; active compounds read high
# Sequence of NAD(+) hydrolase SARM1 (Homo sapiens) (Q6SZW1 whole entry, looked up): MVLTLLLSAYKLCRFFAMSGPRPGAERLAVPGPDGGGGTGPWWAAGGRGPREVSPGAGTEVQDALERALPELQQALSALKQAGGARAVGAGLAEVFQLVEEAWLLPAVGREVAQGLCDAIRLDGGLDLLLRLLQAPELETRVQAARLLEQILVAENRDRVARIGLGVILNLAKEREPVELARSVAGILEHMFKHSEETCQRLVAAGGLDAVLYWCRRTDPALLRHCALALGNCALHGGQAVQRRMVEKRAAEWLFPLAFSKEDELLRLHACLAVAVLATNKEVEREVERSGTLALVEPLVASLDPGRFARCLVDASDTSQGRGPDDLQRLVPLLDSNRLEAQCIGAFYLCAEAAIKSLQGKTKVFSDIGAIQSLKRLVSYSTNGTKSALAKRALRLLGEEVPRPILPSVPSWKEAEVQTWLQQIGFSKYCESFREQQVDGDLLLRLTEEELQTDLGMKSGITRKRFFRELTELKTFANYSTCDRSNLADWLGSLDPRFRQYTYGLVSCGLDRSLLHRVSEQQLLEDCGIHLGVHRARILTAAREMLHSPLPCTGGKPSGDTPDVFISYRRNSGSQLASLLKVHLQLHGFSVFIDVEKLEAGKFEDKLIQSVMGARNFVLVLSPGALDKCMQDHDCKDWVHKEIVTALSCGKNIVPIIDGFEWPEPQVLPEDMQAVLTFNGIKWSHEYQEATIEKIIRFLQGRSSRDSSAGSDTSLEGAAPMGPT
row,Compound,NAD/ADPR ratio
1,CCN(CC)c1ccc(C=C2C(=O)NC(=S)NC2=O)cc1,5.3 (active)
2,COC(=O)c1nc(-c2ccc3c(n2)C(=O)C(N)=C(OC)C3=O)c(N)c(-c2ccc(OC)c(OC)c2O)c1C,3
3,N#CC12CNCC1CN=N2 (stereo not given),3
4,NC(=O)c1ccc(C(=O)Nc2ccc([As](=O)(O)O)cc2)cc1,3
5,COC12C(COC(N)=O)C3=C(C(=O)C(C)=C(N)C3=O)N1CC1C2N1C (stereo not given),3
6,O=C1NC(=O)C(=Cc2ccc3ccccc3c2)C(=O)N1,3
7,O=C1CCC2(O)[C@@H]3Cc4ccc(O)c5c4[C@]2(CCN3Cc2ccoc2)C1O5 (stereo not given in full),3
8,COc1cc(C=C2C(=O)NC(=O)NC2=O)ccc1O,3
9,CC1=C(O)C(=O)C=C2C1=CC=C1[C@@]2(C)CC[C@@]2(C)[C@@H]3C[C@](C)(C(=O)O)CC[C@]3(C)CC[C@]12C,12.8 (active)
10,CC1=CC(O)C(O)C2(C)C1CC1OC(=O)C(O)C3C(C)C(O)C4(O)OCC13C42 (stereo not given),3
